Measured values taken from article PMC11062922 (Nature Chemical Biology, 2023).
Like-named read-outs stand apart in the source and are kept apart here.

Experiments:
Set-up in all cases: species or system human, MV4-11 + K-562 + COLO205 + SK-N-BE2 + OVCAR-8
ADCK1 = conditions: read-out: apparent Kd, compound concentrations: 100 nM and 1000 nM (sheet 'Samples'), n = 1
ADRBK1 = conditions: read-out: apparent Kd; compound concentrations: 100 nM and 1000 nM (sheet 'Samples'), CATDS: 2.4838233603700199E-2; n = 1
AKT1 = conditions: read-out: apparent Kd, compound concentrations: 100 nM and 1000 nM (sheet 'Samples'), n = 1
AKT2 = conditions: read-out: apparent Kd, compound concentrations: 100 nM and 1000 nM (sheet 'Samples'), n = 1
CDK16 = conditions: read-out: apparent Kd; compound concentrations: 100 nM and 1000 nM (sheet 'Samples'), CATDS: 6.3577465529015803E-2; n = 1
CDK17 = conditions: read-out: apparent Kd; compound concentrations: 100 nM and 1000 nM (sheet 'Samples'), CATDS: 3.37360280865171E-2; n = 1
CDK1 = conditions: read-out: apparent Kd; compound concentrations: 100 nM and 1000 nM (sheet 'Samples'), CATDS: 2.7245131481605699E-2; n = 1
CDK2 = conditions: read-out: apparent Kd; compound concentrations: 100 nM and 1000 nM (sheet 'Samples'), CATDS: 4.36970242470427E-2; n = 1
CDK6 = conditions: read-out: apparent Kd; compound concentrations: 100 nM and 1000 nM (sheet 'Samples'), CATDS: 3.4671115454836803E-2; n = 1
CDK9 = conditions: read-out: apparent Kd; compound concentrations: 100 nM and 1000 nM (sheet 'Samples'), CATDS: 2.7346087342078398E-2; n = 1
CDKL5 = conditions: read-out: apparent Kd; compound concentrations: 100 nM and 1000 nM (sheet 'Samples'), CATDS: 8.0435969039111696E-2; n = 1
CLK1 = conditions: read-out: apparent Kd; compound concentrations: 100 nM and 1000 nM (sheet 'Samples'), CATDS: 3.0051387692213001E-2; n = 1
CLK2 = conditions: read-out: apparent Kd; compound concentrations: 100 nM and 1000 nM (sheet 'Samples'), CATDS: 4.01054923107644E-2; n = 1
CLK4 = conditions: read-out: apparent Kd; compound concentrations: 100 nM and 1000 nM (sheet 'Samples'), CATDS: 3.8689764998843801E-2; n = 1
DYRK1A = conditions: read-out: apparent Kd; compound concentrations: 100 nM and 1000 nM (sheet 'Samples'), CATDS: 7.8363262326560101E-2; n = 1
GSK3A = conditions: read-out: apparent Kd; compound concentrations: 100 nM and 1000 nM (sheet 'Samples'), CATDS: 0.62281927903821299; n = 1
GSK3B = conditions: read-out: apparent Kd; compound concentrations: 100 nM and 1000 nM (sheet 'Samples'), CATDS: 0.401572679379325; n = 1
ICK = conditions: read-out: apparent Kd; compound concentrations: 100 nM and 1000 nM (sheet 'Samples'), CATDS: 0.15504301579156199; n = 1
MAP2K1 = conditions: read-out: apparent Kd; compound concentrations: 100 nM and 1000 nM (sheet 'Samples'), CATDS: 2.5511986591555801E-2; n = 1
MAP2K2 = conditions: read-out: apparent Kd; compound concentrations: 100 nM and 1000 nM (sheet 'Samples'), CATDS: 2.5311950645342699E-2; n = 1
MAPK7 = conditions: read-out: apparent Kd; compound concentrations: 100 nM and 1000 nM (sheet 'Samples'), CATDS: 2.4862770710026599E-2; n = 1
NQO1 = conditions: read-out: apparent Kd; compound concentrations: 100 nM and 1000 nM (sheet 'Samples'), CATDS: 3.3718961414702597E-2; n = 1
PIM1 = conditions: read-out: apparent Kd, compound concentrations: 100 nM and 1000 nM (sheet 'Samples'), n = 1
PIM2 = conditions: read-out: apparent Kd, compound concentrations: 100 nM and 1000 nM (sheet 'Samples'), n = 1
PRKACG = conditions: read-out: apparent Kd; compound concentrations: 100 nM and 1000 nM (sheet 'Samples'), CATDS: 4.2614442075595102E-2; n = 1
PYGL = conditions: read-out: apparent Kd; compound concentrations: 100 nM and 1000 nM (sheet 'Samples'), CATDS: 2.55419672432197E-2; n = 1
RIOK2 = conditions: read-out: apparent Kd; compound concentrations: 100 nM and 1000 nM (sheet 'Samples'), CATDS: 2.90661770930771E-2; n = 1
BTK = conditions: read-out: apparent Kd; compound concentrations: 100 nM and 1000 nM (sheet 'Samples'), CATDS: 5.4009737115297697E-2; n = 1
CDC42BPG = conditions: read-out: apparent Kd; compound concentrations: 100 nM and 1000 nM (sheet 'Samples'), CATDS: 4.9090451053861402E-2; n = 1
CSNK1A1 = conditions: read-out: apparent Kd; compound concentrations: 100 nM and 1000 nM (sheet 'Samples'), CATDS: 4.23666657347909E-2; n = 1
CSNK1E = conditions: read-out: apparent Kd; compound concentrations: 100 nM and 1000 nM (sheet 'Samples'), CATDS: 3.8720748933532501E-2; n = 1
CSNK1G3 = conditions: read-out: apparent Kd; compound concentrations: 100 nM and 1000 nM (sheet 'Samples'), CATDS: 4.2624276708998099E-2; n = 1
IARS = conditions: read-out: apparent Kd; compound concentrations: 100 nM and 1000 nM (sheet 'Samples'), CATDS: 4.0140361212157798E-2; n = 1
MAPK14 = conditions: read-out: apparent Kd; compound concentrations: 100 nM and 1000 nM (sheet 'Samples'), CATDS: 5.21130062125853E-2; n = 1
OPA1 = conditions: read-out: apparent Kd; compound concentrations: 100 nM and 1000 nM (sheet 'Samples'), CATDS: 4.7870015182345502E-2; n = 1
PIK3CD = conditions: read-out: apparent Kd; compound concentrations: 100 nM and 1000 nM (sheet 'Samples'), CATDS: 0.15137185396719799; n = 1
RAB14 = conditions: read-out: apparent Kd; compound concentrations: 100 nM and 1000 nM (sheet 'Samples'), CATDS: 4.5308660485802198E-2; n = 1
RPS6KA3 = conditions: read-out: apparent Kd; compound concentrations: 100 nM and 1000 nM (sheet 'Samples'), CATDS: 4.2284934101133903E-2; n = 1
RPS6KA6 = conditions: read-out: apparent Kd; compound concentrations: 100 nM and 1000 nM (sheet 'Samples'), CATDS: 6.3682849838720093E-2; n = 1
SRC = conditions: read-out: apparent Kd; compound concentrations: 100 nM and 1000 nM (sheet 'Samples'), CATDS: 4.8588200967613397E-2; n = 1
STK3 = conditions: read-out: apparent Kd; compound concentrations: 100 nM and 1000 nM (sheet 'Samples'), CATDS: 4.1174689810954603E-2; n = 1
TAOK1 = conditions: read-out: apparent Kd; compound concentrations: 100 nM and 1000 nM (sheet 'Samples'), CATDS: 5.56620194527895E-2; n = 1

Q: For `O=C(Nc1n[nH]c2nnc(-c3cccnc3)cc12)C1CC1.O=C(O)C(F)(F)F` [SB-675259-M], which potency estimated from few doses (ADCK1; CATDS: 3.00594248157054E-2) is on record?
A: 1.03 µM

Q: What about the potency estimated from few doses (ADRBK1) of the same molecule?
A: 2.13 µM

Q: What about the potency estimated from few doses (AKT1; CATDS: 2.84891592844819E-2) of the same molecule?
A: 1.24 µM

Q: What about the potency estimated from few doses (AKT2; CATDS: 2.9280872528565802E-2) of the same molecule?
A: 1.13 µM

Q: What about the potency estimated from few doses (CDK16) of the same molecule?
A: 0.151 µM

Q: And the potency estimated from few doses (CDK17)?
A: 0.726 µM

Q: And the potency estimated from few doses (CDK1)?
A: 1.46 µM

Q: And the potency estimated from few doses (CDK2)?
A: 0.366 µM

Q: What about the potency estimated from few doses (CDK6) of the same molecule?
A: 0.671 µM

Q: And the potency estimated from few doses (CDK9)?
A: 1.44 µM

Q: And the potency estimated from few doses (CDKL5)?
A: 0.087 µM

Q: And the potency estimated from few doses (CLK1)?
A: 1.03 µM

Q: And the potency estimated from few doses (CLK2)?
A: 0.454 µM

Q: And the potency estimated from few doses (CLK4)?
A: 0.498 µM

Q: What about the potency estimated from few doses (DYRK1A) of the same molecule?
A: 0.0926 µM

Q: What about the potency estimated from few doses (GSK3A) of the same molecule?
A: 0.000113 µM

Q: And the potency estimated from few doses (GSK3B)?
A: 0.000279 µM

Q: And the potency estimated from few doses (ICK)?
A: 0.0147 µM

Q: What about the potency estimated from few doses (MAP2K1) of the same molecule?
A: 1.89 µM

Q: What about the potency estimated from few doses (MAP2K2) of the same molecule?
A: 1.96 µM

Q: And the potency estimated from few doses (MAPK7)?
A: 2.12 µM

Q: And the potency estimated from few doses (NQO1)?
A: 0.727 µM

Q: And the potency estimated from few doses (PIM1; CATDS: 3.8297140879790803E-2)?
A: 0.512 µM

Q: What about the potency estimated from few doses (PIM2; CATDS: 4.1089094062549299E-2) of the same molecule?
A: 0.426 µM

Q: And the potency estimated from few doses (PRKACG)?
A: 0.389 µM

Q: What about the potency estimated from few doses (PYGL) of the same molecule?
A: 1.88 µM

Q: What about the potency estimated from few doses (RIOK2) of the same molecule?
A: 1.16 µM

Q: What does the source list for `COc1cccc(C2=C(c3cn(C)c4ccc(Cl)cc34)C(=O)NC2=O)c1` [RO3300230-000]?
A: potency estimated from few doses (ADCK1; CATDS: 4.1233669692049897E-2): 1.86 µM; potency estimated from few doses (AKT1; CATDS: 4.32167355318668E-2): 1.65 µM; potency estimated from few doses (AKT2; CATDS: 4.9283792774051899E-2): 1.21 µM; potency estimated from few doses (BTK): 0.993 µM; potency estimated from few doses (CDC42BPG): 1.22 µM; potency estimated from few doses (CSNK1A1): 1.73 µM; potency estimated from few doses (CSNK1E): 2.23 µM; potency estimated from few doses (CSNK1G3): 1.71 µM; potency estimated from few doses (IARS): 2.01 µM; potency estimated from few doses (MAPK14): 1.07 µM; potency estimated from few doses (OPA1): 1.29 µM; potency estimated from few doses (PIK3CD): 0.189 µM; potency estimated from few doses (PIM1; CATDS: 5.1032643222322503E-2): 1.12 µM; potency estimated from few doses (PIM2; CATDS: 0.19635235530270301): 0.133 µM; potency estimated from few doses (RAB14): 1.46 µM; potency estimated from few doses (RPS6KA3): 1.74 µM; potency estimated from few doses (RPS6KA6): 0.723 µM; potency estimated from few doses (SRC): 1.25 µM; potency estimated from few doses (STK3): 1.87 µM; potency estimated from few doses (TAOK1): 0.935 µM
